Growth data for 38 compounds are collected here from PubChem BioAssay (NCI).

Compounds without any hit were thinned out: in the full panel of roughly 83,000, 20% have a hit.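 Compound tested at a single concentration for 48 hours in 96-well plates; a percent growth value below 10 was scored as active.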 Activity calls are given as the source filed them.

The experiment concerns HCT-116 colon. The experiment can be described thus: NCI-60 one-dose screen, 48 h (100 = growth as untreated, 0 = no growth, -100 = all killed). Conditions: 10 µM unless noted.
Take `CCN(CC)CCC(=O)c1cccc2ccccc12`: the growth was 109% (inactive).
Turning to `COc1cc(C2C=C(C)N=C3SC=C(C)N32)cc(OC)c1OC` (stereo not drawn), the growth was -67.5% (active).
Take `O=C(CCCn1c2c(sc3ccccc32)c(=O)n2nnc(-c3ccccc3)c12)NCCc1cnc[nH]1`: the growth is -100% (active).
On to `O=c1oc2cc(OS(=O)(=O)c3ccc(F)cc3)ccc2c2c1CCCCC2`, for which the growth was 54.4% (inactive).
On to `C=C1C(=O)O[C@H]2[C@H]1CC/C(Cn1cc(-c3ccsc3)nn1)=C\CC[C@@]1(C)O[C@@H]21`, for which the growth was -96.4% (active).
Turning to `Cc1cc(NC(=O)COC(=O)c2sc3cc(F)ccc3c2Cl)no1`, the growth was 103% (inactive).
For the compound `CNC(=O)c1cc(Oc2ccc3c(c2)sc2nc(-c4ccc(Cl)cc4)cn23)ccn1`, the growth was 80.9% (inactive).
Turning to `O=C(NCCCN1CCN(CCCNC(=O)C2CCCCC2)CC1)C1CCCCC1`, the growth is 95.6% (inactive).
As to `COc1ccc(/C=C/C(=O)c2ccc(B(O)O)cc2)cc1O`, the growth was 1.46% (active).
As to `NCCSC(c1ccccc1)(c1ccccc1)c1ccccc1`, the growth was 7.63% (active).
For the compound `COc1ccc(/C=C/C(=O)/C=C/c2cc3ccc(Cl)cc3[nH]c2=O)cc1`, the growth was -50.8% (active).
Under `CCn1cc(C2NC(=O)c3cc(F)ccc3N2)c2cccc(Cl)c21` (stereo not drawn) stands 8.12% (active); under `O=C(O)c1cn(C2CC2)c2cc(N3CCN(S(=O)(=O)c4ccc(Cl)c(Cl)c4)CC3)c(F)cc2c1=O`, 3.95% (active); under `O=C(Nc1ccc(F)cc1)c1cc([N+](=O)[O-])ccc1O`, 66.8% (inactive).
Take `O=C(Nc1ccc(I)cc1)c1cc([N+](=O)[O-])ccc1O`: the growth was 19.3% (inactive).
Under `CC(C)(C)OC(=O)N[C@@H](Cc1ccccc1)C(=O)N(Cc1ccccc1)C1(C(=O)NCc2ccccc2)CCN(Cc2ccccc2)CC1` stands 20.9% (inactive).
Regarding `C=C1C(=O)O[C@H]2[C@H]1CC/C(COC(=O)NCc1cc(OC)cc(OC)c1)=C\CC[C@@]1(C)O[C@@H]21`, the growth was -60.4% (active).
For the compound `O=C(CN1CCN(c2cc3c(cc2F)c(=O)c(C(=O)O)cn3C2CC2)CC1)Nc1ccc(C(=O)/C=C/c2ccccc2)cc1`, the growth is -83.6% (active).
As for `C=C1C(=O)O[C@H]2[C@H]1CC/C(COC(=O)NCCc1cccc(OC)c1)=C\CC[C@@]1(C)O[C@@H]21`, the growth is -63.9% (active).
Under `COc1ccc(/C(=N/O)c2cc(OC)c(OC)c(OC)c2)c(OC)c1N` stands 20.6% (inactive); under `Cc1cccc(NC(=O)c2sc3nc4c(cc3c2N)CCCC4)c1`, 22.3% (inactive).
On to `O=S(=O)(NCCNc1cc(-c2cn(-c3ccccc3)nc2-c2ccccc2)ccn1)c1ccc(F)cc1`, for which the growth was 79.4% (inactive).
Take `COc1ccc(/C=C2\CCCC3=C2NC(C)=NC3c2ccc(OC)c(OC)c2)cc1OC` (stereo not drawn): the growth was -95.7% (active).
In the case of `N#Cc1ccc(NC(=O)c2ccc3cccnc3c2O)cc1`, the growth was 20.3% (inactive).
The result for `Cc1sc(N=Nc2ccc(N(C)C)cc2)[n+]([O-])c1C` reads 112% (inactive); that for `CCOC(=O)/C=C\C(=O)NC(N)=O`, 86.4% (inactive).
For the compound `CCSc1nnc(Nc2ccc(C(C)C)cc2)s1`, the growth is 72.3% (inactive).
On to `Clc1ccc([I+]c2ccc(Cl)cc2Cl)c(Cl)c1`, for which the growth is -37.7% (active).
Regarding `CC(=O)n1cc([C@H]2CC[C@H](c3cn(C(C)=O)c4ccccc34)c3c2[nH]c2ccccc32)c2ccccc21`, the growth is 63.9% (inactive).
Turning to `O=c1c2cccc3c(Nc4ccc(F)cc4)ccc(c32)c2nc3ccccc3n12`, the growth is 93.9% (inactive).
In the case of `Clc1nc(-c2cccnc2)nc2sc3c(c12)CCCCCC3`, the growth is 97.1% (inactive).
On to `COc1cc(NC(=O)CCl)ccc(=O)c1`, for which the growth is 62.6% (inactive).
The result for `CCn1cc(C(=O)O)c(=O)c2cc(F)c(N3CCN(S(=O)(=O)c4ccc(OC)c(OC)c4)CC3)cc21` reads 105% (inactive).
Consider `CC(=O)C1CCC(C)=CC1=O` (stereo not drawn), for which the growth was 103% (inactive).
`O=C(O)c1ccc(-n2cc(CNc3ccc(C(F)(F)F)cc3)c(-c3ccccc3)n2)cc1`: the growth was 101% (inactive).
Regarding `COc1cc(OC)c(C(=O)/C=C/c2ccc(C#N)cc2)c(OC)c1`, the growth was 10.2% (inactive).
`CCN(CC)CCCNc1nc(C)cc(Nc2ccc3nc(C)cc(N)c3c2)n1`: the growth is 93% (inactive).
As for `Cc1ccnc2nc(C(=O)OCC(=O)Nc3ccc(-c4ccccc4)cc3)nn12`, the growth was 96% (inactive).
